Compound activity deposited in PubChem by several laboratories.
PERK inh – inhibitors of human PERK kinase; inhibition, % at 5.6 µM; CHO PERK-DD fusion, SEAP luminescence translation reporter; Q9NZJ5; 220,000 tested, 0.17% active;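 active means inhibition above the mean inhibition of all tested compounds plus 3 SD, set separately per screening campaign, cut at about 2.9% in these data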;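 further: PERK kinase domain activated by AP20187 dimerizer at 100 nM; 0% = DMSO with dimerizer and 100% = rapamycin at 8.4 µM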
MLLE-PAM2 inh – blocks PAM2 peptide binding to the PABP1 MLLE domain | P11940 | GST-MLLE / FITC-PAM2 fluorescence polarization | inhibition, % at 20 µM | 360,000 tested, 0.36% active; in the data active means inhibition above about 35%, passing the limit was not always enough;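 further: plate controls were DMSO wells with GST-MLLE for no effect and wells lacking GST-MLLE protein for full effect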
Target sequence (P11940 whole entry, looked up, the tested form may be a part): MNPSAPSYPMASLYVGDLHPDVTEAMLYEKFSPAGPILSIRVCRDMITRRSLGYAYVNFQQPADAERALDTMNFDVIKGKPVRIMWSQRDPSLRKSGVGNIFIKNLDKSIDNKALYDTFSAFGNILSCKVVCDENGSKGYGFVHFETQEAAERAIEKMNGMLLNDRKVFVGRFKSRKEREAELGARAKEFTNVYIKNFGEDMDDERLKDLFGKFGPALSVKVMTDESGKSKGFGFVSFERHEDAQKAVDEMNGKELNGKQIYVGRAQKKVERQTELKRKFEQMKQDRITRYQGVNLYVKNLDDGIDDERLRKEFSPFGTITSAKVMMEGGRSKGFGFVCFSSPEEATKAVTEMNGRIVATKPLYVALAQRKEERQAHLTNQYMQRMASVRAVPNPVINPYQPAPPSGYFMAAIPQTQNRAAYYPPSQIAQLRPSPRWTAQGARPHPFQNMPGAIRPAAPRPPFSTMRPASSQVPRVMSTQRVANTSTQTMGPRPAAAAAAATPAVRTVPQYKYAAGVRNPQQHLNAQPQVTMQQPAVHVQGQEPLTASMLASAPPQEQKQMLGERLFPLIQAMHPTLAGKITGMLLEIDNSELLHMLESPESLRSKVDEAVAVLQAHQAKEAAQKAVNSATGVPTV
eIF4E 4G PPI – blocks eIF4E binding to eIF4G. inhibition, % at 21.7 µM. TR-FRET eIF4E-eIF4GI(517-606) binding, 2 h. P63073+Q04637. 220,000 tested, 0.37% active;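 active means inhibition above about 30%, limit read from the data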;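 further: 0% = full FRET control wells and 100% = background wells lacking eIF4GI fragment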
eIF4H inh – inhibitors of RNA binding by human eIF4H | eIF4H fluorescence polarization binding assay | Q15056 | 290,000 tested, 0.94% active | inhibition, % at 35 µM;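 further: calls also rest on retests at 20 µM and on dose response follow-up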
PABP FP inh – PABP-poly(A) binding inhibition. P11940. PABP-poly(A) RNA binding, fluorescence polarization. calls only at 35 µM. 290,000 tested, 1% active. AID 2014;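 further: calls also rest on retests at 20 µM and on dose response follow-up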
An asterisk follows results filed as active; i = inactive; ? = inconclusive; / = no result shown; + = active, no number. Most compounds without a hit are left out; they make up all but 1.6% or so of the library. Unless noted, how the calls were made is not given here.

SMILES	PERK inh	MLLE-PAM2 inh	eIF4E 4G PPI	eIF4H inh	PABP FP inh
O=c1c2ccccc2nc2n1CCC2	1.6	8.0	93.8*	-12.2	i
O=C(O)c1cccc(-n2cccc2/C=C2/SC(=O)N(CC(=O)N3CCCC3)C2=O)c1	/	2.3	/	90.4*	+
Cc1ccc(/C=C/C(=O)c2ccc(C)cc2)cc1	-0.5	13.4	2.9	3.0	i
CCC1CCCCN1C(=O)c1ccc(OC2CCN(C(=O)CCOC)CC2)cc1 (centres undefined)	/	0.9	/	-10.8	i
CC1CCCCN1CC(=O)Nc1sc2c(c1C#N)CCC2 (centres undefined)	-0.9	-10.4	-2.7	69.3*	+
Cc1ccccc1N=Cc1c(O)n(-c2nccs2)c(=O)c2ccccc12	-0.8	3.1	-5.8	-5.4	i
Cc1ccccc1NC(=O)c1ccccc1N(C)S(=O)(=O)c1ccccc1	/	12.4	/	/	/
Nc1c(/C=C2/C=CC(=O)C(O)=C2)c(=O)nc2sc(CC(=O)N3CCCCC3)nn12	/	-50.5	/	68.9*	+
C=CCc1cccc2cc(C(=O)Nc3ccc(F)cc3)c(=O)oc12	0.0	10.8	0.1	-3.0	i
CCS(=O)(=O)N1CCC(C(=O)NCc2ccc(F)cc2)CC1	3.4*	3.2	4.2	-11.9	i
Cc1ccc(C)c(S(=O)(=O)N(C)c2ccc(OC(=O)C3CCN(C(=O)Nc4ccccc4)CC3)cc2)c1	/	10.6	/	/	/
CN(Cc1ccccc1)C(=O)COC(=O)/C=C/c1ccco1	0.0	5.5	48.1*	82.4*	+
CCc1cc(=O)oc2cc(C)cc(OCC(=O)NCc3cccnc3)c12	/	8.9	/	79.1*	i
CN(CCOC(=O)/C=C/c1ccco1)Cc1ccccc1	0.3	10.2	14.0	89.7*	+
Oc1ccc(CN2CCN(c3ccccc3)CC2)c2cccnc12	0.2	20.3	-3.0	1.3	i
COc1ccccc1CNC(=O)COc1cccc(-n2cnnn2)c1	/	-24.4	/	/	/
O=C(c1cnn2c(C(F)(F)F)cc(-c3ccco3)nc12)N1CCCCCC1	-0.8	3.0	-4.7	1.2	i
O=C(/C=C/c1ccco1)c1ccccc1O	-0.2	11.9	82.0*	0.4	i
CC(=O)Nc1ccc(NC(=O)c2ccccc2Br)cc1	/	0.1	/	/	/
COC(=O)c1ccc(NC(C)=O)cc1O	1.4	/	-1.3	3.9	i
COc1cccc2cc(-c3nc4ccccc4[nH]3)c(=O)oc12	/	-15.2	/	2.6	i
COc1cc2cc(C(c3nnnn3C3CCCC3)N(C)C3CCCCC3)c(=O)[nH]c2cc1OC (centres undefined)	0.1	-7.3	30.5*	-12.7	i
CC(C)C(NC(=O)C12CC3CC(CC(C3)C1)C2)C(=O)NC1=NCCS1 (centres undefined)	0.0	/	40.0*	1.7	i
COc1ccccc1OCC(=O)Nn1c(=S)[nH]c2ncccc2c1=O	1.5	43.7*	-2.6	-10.5	i
CC1=NN(c2ccc(C)c(C)c2)C(=O)/C1=C\C=C\c1ccc([N+](=O)[O-])o1	0.7	-66.5	21.0	92.1*	i
SMILES	PERK inh	MLLE-PAM2 inh	eIF4E 4G PPI	eIF4H inh	PABP FP inh
CC(=O)c1cccc(NC(=S)NC(=O)c2ccccc2C)c1	-0.3	22.1	-0.3	6.0	i
CCOc1ncc(S(=O)(=O)N2CCN(CC)CC2)cc1C(=O)O	/	2.7	/	-15.0	i
C[C@H](CO)N1C[C@H](C)[C@@H](CN(C)C(=O)Nc2ccc3c(c2)OCO3)Oc2ccc(NC(=O)CCC(F)(F)F)cc2C1=O	/	1.3	/	/	/
O=C(OCCCN1CCOCC1)c1ccc(O)c(O)c1	3.4*	1.8	-5.8	1.1	i
CSc1nc(Sc2ccc(Cl)cc2)c2ccccc2n1	2.9*	7.1	14.3	-9.6	i
COc1ccccc1OCC(=O)Sc1ccc(C)cc1	1.2	36.4*	-5.2	-12.6	i
O=C(NC1CCCC1)c1ccc2nc(-c3ccco3)c(-c3ccco3)nc2c1	-0.2	33.8	15.3	101.5*	+
CN1CC(=O)Nc2ccccc2C1=O	/	-8.8	/	-4.2	i
CC1CCCCC1NC(=O)CCNS(=O)(=O)c1cc(Br)cnc1N (centres undefined)	/	1.6	/	/	/
N#CCSc1nnc(CNc2cccc(Cl)c2)o1	0.9	10.1	/	-1.7	i
COc1ccc(CC(=O)OCn2nnc3ccccc3c2=O)cc1OC	0.3	9.7	-3.4	92.0*	+
Cc1ccccc1NC(=O)/C(C#N)=C/c1ccc[nH]1	/	0.6	/	5.3	i
Nc1cc(=O)[nH]c(SCC(=O)Nc2cc(S(=O)(=O)N3CCCCC3)ccc2Cl)n1	/	13.8	/	/	/
Oc1ccccc1N=Cc1c(O)ccc2ccccc12	0.3	-65.1	0.9	85.5	+
O=C(NC(=S)Nc1cccc(Cl)c1N1CCOCC1)c1cccs1	1.3	42.1*	1.3	-9.5	i
CCOC(=O)C(C)Sc1nnc(Cc2cc(=O)[nH]c(=O)[nH]2)n1-c1ccc(Cl)cc1 (centres undefined)	-0.1	44.6*	7.5	1.5	i
CC1=CC2(O)OCCN(CCO)C2=CC1=O (centres undefined)	0.7	16.6	10.0	81.5*	i
CC(C)NS(=O)(=O)c1ccc(NC(=S)NC(=O)c2ccc(-c3ccccc3)cc2)cc1	-0.5	41.2*	-11.4	0.2	i
Cc1ccc(C(C(=O)Nc2ccc3c(c2)OCO3)N(C)C(=O)/C=C\c2ccc3c(c2)OCO3)cc1 (centres undefined)	-1.5	-1.0	8.2	-3.3	i
O=c1[nH]ncc(N2CCCC2)c1Cl	1.1	15.4	80.5*	15.0	i
CCc1ccc(C(N)=S)cc1	0.9	41.4*	-1.2	-6.7	?
CCOC(=O)C1(C)NC(c2cccc(C)c2)C2C(=O)N(c3ccccc3)C(=O)C21 (centres undefined)	/	-6.1	/	3.1	i
NC(=S)NN=C1c2cc(S(=O)(=O)N3CCOCC3)ccc2-c2ccc(S(=O)(=O)N3CCOCC3)cc21	1.0	39.6*	2.3	2.0	i
Cc1cnc(NC(=O)Cc2ccc(C)c(C)c2)s1	/	11.1	/	-2.9	i
Oc1c(C(c2ccccc2Cl)N2CCCC2)ccc2cccnc12 (centres undefined)	-1.1	18.2	9.9	14.6	i
SMILES	PERK inh	MLLE-PAM2 inh	eIF4E 4G PPI	eIF4H inh	PABP FP inh
Cc1ccc(-c2cc3c(n2-c2ccc(C(=O)O)cc2)CCCC3=O)cc1	0.8	6.8	11.9	-6.6	i
CC(=C/c1ccco1)/C=N/NC(=O)c1nnn(-c2nonc2N)c1CN(C)C	0.4	-12.1	-2.8	12.6	i
Cc1ccc(Cl)cc1N1C(=O)CC(Sc2ncccn2)C1=O (centres undefined)	/	41.9*	/	-4.0	i
O=[N+]([O-])c1cccc(C2Nc3cccc4cccc(c34)N2)c1	0.4	16.1	6.9	43.6	i
O=C(Cc1ccccc1)Nc1nnc(-c2ccco2)s1	-0.9	-6.2	-4.6	64.4	+
CN(C)S(=O)(=O)c1ccc(C(=O)N2CCN(S(=O)(=O)c3ccc4c(c3)OCCO4)CC2)cc1	/	-13.1	/	/	/
O=C(NCCCN1CCCC1=O)c1cccc(S(=O)(=O)N2CCCCC2)c1	/	1.2	/	/	/
